Test [1] in a line: Viability qHTS for spleen associated tyrosine kinase inhibitor (SYKi) naive MV4-11 cells (AID 1963823). Further: nearly all actives have a fitted effect of over 40% in size. In a few lines:
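SYKi-naive MV4-11 AML cells, 500 per well, were exposed to library compounds for 72 hr at 37 C, 5% CO2. Viability was then read by CellTiter-Glo luminescence after 10 min at room temperature.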
Background: In qHTS, concentration-response curves come from the screen itself.

The nature of test [2]: Viability qHTS for spleen associated tyrosine kinase inhibitor (SYKi) drug resistant MV4-11 cells (AID 1963824). Further: nearly all actives have a fitted effect of over 35% in size. The method, boiled down: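 CellTiter-Glo luminescence, read 10 min after reagent addition, reports viability after a 72 hr compound exposure. Cells are an MV4-11 line made resistant to SYK inhibition, seeded at 500 per well onto compound-containing plates.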

Inconclusive results are not listed. A number with no mark means an inactive call. Active and inactive are the calls of the source. The call rests on the fitted dose curve; in most records, active means well fitted cell-killing curve with a large enough effect; inconclusive means small, poorly fitted or top-dose-only effect, or effect the other way; inactive means no such curve, though single readings can be large or run the other way.
Potency means the concentration at half of the fitted maximal effect.

In the case of `CC(O)C(O)/C=C/C=C/C(=O)O[C@@H]1C=C(C(=O)O)[C@](O)(CO)[C@@]2(C)CCCC(C)(C)[C@H]12` (stereo partly drawn), the Potency entry in test [1] and in test [2] was “inactive” in each case.

For the molecule `C/C1=C\CCC2=CC(OC2=O)C(C)(C)/C=C/C1=O` (stereo not drawn), the Potency is 4.61 µM (active) in test [1] and 2.31 µM (active) in test [2].

Consider `C1CCN2CC3C[C@@H](CN4CCCC[C@@H]34)[C@H]2C1`, for which the Potency entry in test [1] and in test [2] was “inactive” in each case.

For the molecule `Cn1sc(=O)n(Cc2ccccc2)c1=O`, the Potency was 2.59 µM (active) in test [1] and 2.91 µM (active) in test [2].

As to `C=C1[C@H]2[C@H](O[C@@H]3O[C@H](COC(=O)/C=C/c4cc(OC)c(O)c(OC)c4)[C@@H](O)[C@H](O)[C@H]3O)OC=C(C(=O)O)[C@H]2C[C@@H]1O`, the Potency result in test [1] and in test [2] was “inactive” throughout.

With `COC(=O)C1=CO[C@@H](O[C@@H]2O[C@H](CO)[C@@H](O)[C@H](O)[C@H]2O)C2C1CC(O)C2C` (stereo partly drawn), the Potency entry in test [1] and in test [2] was “inactive” each time.

Take `Nc1n[nH]c(N)c1N=Nc1ccc(O)cc1`: the Potency in test [1] is 9.2 µM (active); in test [2] it was 6.51 µM (active).

As for `CC/C=C\CCO[C@@H]1O[C@H](CO[C@@H]2OC[C@H](O)[C@H](O)[C@H]2O)[C@@H](O)[C@H](O)[C@H]1O`, the Potency entry in test [1] and in test [2] was “inactive” throughout.

On to `CC1(C)C2CCC1(C)C(OC(=O)C(O)(CC(=O)O)CC(=O)O)C2` (stereo not drawn), for which the Potency entry in test [1] and in test [2] was “inactive” each time.

For `CC(C)(C)S(=O)(=O)c1ccc2nccc(Nc3n[nH]c4ccc(F)cc34)c2c1`, the Potency in test [1] is 7.42 µM (active); in test [2], 9.34 µM (active).

`OC[C@H]1O[C@@H](OCCc2ccccc2)[C@H](O)[C@@H](O)[C@@H]1O`: the Potency result in test [1] and in test [2] was “inactive” throughout.

On to `CC1=C2[C@@H]([C@H](C)CC[C@H]2/C=C(\C)C(=O)O)[C@H](O)C1`, for which the Potency entry in test [1] and in test [2] was “inactive” throughout.

Consider `CC(O)/C=C/C1C(C)C(O[C@@H]2O[C@H](CO)[C@@H](O)[C@H](O)[C@H]2O)C(O)CC1(C)C` (stereo partly drawn), for which the Potency result in test [1] and in test [2] was “inactive” each time.

Turning to `CN(C)CC(c1ccc(O)cc1)C1(O)CCCCC1` (stereo not drawn), the Potency result in test [1] and in test [2] was “inactive” each time.

On to `COc1c2ccoc2cc2oc(CO[C@@H]3O[C@H](CO)[C@@H](O)[C@H](O)[C@H]3O)cc(=O)c12`, for which the Potency entry in test [1] and in test [2] was “inactive” each time.

With `COc1ccc(C(O)C(C)OC2OC(CO)C(O)C(O)C2O)cc1` (stereo not drawn), the Potency entry in test [1] and in test [2] was “inactive” in each case.

As to `CC1(C)SC2C(NC(=O)[C@H](NC(=O)N3CCNC3=O)c3ccccc3)C(=O)N2C1C(=O)O` (stereo partly drawn), the Potency result in test [1] and in test [2] was “inactive” in each case.

For the molecule `CC(C)=CCC[C@](C)(O[C@@H]1O[C@H](CO[C@@H]2O[C@H](CO)[C@@H](O)[C@H](O)[C@H]2O)[C@@H](O)[C@H](O)[C@H]1O)C1CC[C@]2(C)[C@@H]1[C@H](O)CC1[C@@]3(C)CC[C@H](O[C@@H]4O[C@H](CO)[C@@H](O)[C@H](O)[C@H]4O[C@@H]4O[C@H](CO)[C@@H](O)[C@H](O)[C@H]4O)C(C)(C)[C@@H]3CC[C@]12C` (stereo partly drawn), in test [1], the viability (% of control) is 64.5% [at 9.25 µM]. For the same molecule, the viability, % of control in test [2] was 69.6% [at 9.25 µM].

`CC12CC(O)C(O)C=C1c1cc(O)cc(O)c1C(=O)O2` (stereo not drawn): the Potency result in test [1] and in test [2] was “inactive” in each case.

For `C[C@]12C[C@@H](O)[C@@H]3C[C@@]1(O[C@@H]1O[C@H](CO)[C@@H](O)[C@H](O)[C@H]1O)[C@]3(COC(=O)c1ccccc1)C(=O)O2`, the Potency entry in test [1] and in test [2] was “inactive” throughout.

Consider `O=C(NCCO)c1cccc(-c2cc(Nc3ccc(OC(F)(F)F)cc3)ncn2)c1`, for which the Potency in test [1] was 6.51 µM (active); in test [2] it was 5.8 µM (active).

Take `CC1CCC2(C(=O)O)CCC3(C)C(=CCC4C5(C)CCC(O)C(C)(CO)C5CCC43C)C2C1(C)O` (stereo not drawn): the Potency result in test [1] and in test [2] was “inactive” in each case.

Turning to `CC1=CC2/C=C(\C)CCC(O)C/C=C/C(=O)OC23C(=O)NC(CC(C)C)C3C1C` (stereo not drawn), the Potency in test [1] was 8.93 µM (active); in test [2], 10 µM (active).

`C=CC(=O)Nc1ccc(CN2C(=O)N(c3cc(OC)cc(OC)c3)Cc3cnc(Nc4ccc(N5CCN(C)CC5)cc4)nc32)cc1`: the Potency in test [1] is 1.16 µM (active); in test [2] it was 1.3 µM (active).

Consider `C=C1C(=O)O[C@@H]2[C@H]3C(C)=CC(=O)C3=C(C)CC[C@@H]12`, for which the Potency in test [1] was 2.06 µM (active); in test [2], 0.651 µM (active).

For `CC1(C)CCC[C@]2(C)[C@H]3CC(=O)O[C@]3(C)CC[C@@H]12`, the Potency entry in test [1] and in test [2] was “inactive” in each case.

Regarding `O=C(O)c1ccc(O)c2ncc(N3CCCN(CCc4cccc5ccccc45)CC3)cc12`, the Potency was 18.4 µM (active) in test [1] and 10.3 µM (active) in test [2].

In the case of `CC1=CC(=O)OC(C)(CC(C)(O)C(=O)O)C1` (stereo not drawn), the Potency result in test [1] and in test [2] was “inactive” each time.

Regarding `CC(=O)O[C@@H]1[C@H](O[C@@H]2O[C@H](CO)[C@@H](O)[C@H](O)[C@H]2O)[C@@H](O[C@@H]2O[C@@H](C)[C@H](O)[C@@H](O[C@@H]3O[C@H](CO)[C@@H](O)[C@H](O)[C@H]3O)[C@H]2O)[C@H](OC(=O)[C@]23CCC(C)(C)C[C@H]2C2=CCC4[C@@]5(C)C[C@H](O)[C@H](O[C@@H]6O[C@H](C(=O)O)[C@@H](O)[C@H](O)[C@H]6O)[C@@](C)(C(=O)O)C5CC[C@@]4(C)[C@]2(C)CC3)O[C@@H]1C` (stereo partly drawn), in test [1], the viability (% of control) is 81.2% [at 9.25 µM]. The viability, % of control in test [2] was 91.2% [at 9.25 µM].
